In test [1] the target is Bile acid receptor (Homo sapiens) (UniProt Q96RI1). Kind of test: qHTS assay for small molecule antagonists of farnesoid X receptor signaling (AID 588526). Note: % is set by controls: 0 for no effect and ±100 for the full control effect. The essentials: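 Concentration-response titrations were fitted to the Hill equation for half-maximal inhibition and maximal response, with data normalised to 50 uM chenodeoxycholic acid and DMSO control wells. Cells: FXR-UAS-bla HEK293T, dialyzed FBS.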
Bile acid receptor (Homo sapiens), sequence (Q96RI1 whole entry, looked up): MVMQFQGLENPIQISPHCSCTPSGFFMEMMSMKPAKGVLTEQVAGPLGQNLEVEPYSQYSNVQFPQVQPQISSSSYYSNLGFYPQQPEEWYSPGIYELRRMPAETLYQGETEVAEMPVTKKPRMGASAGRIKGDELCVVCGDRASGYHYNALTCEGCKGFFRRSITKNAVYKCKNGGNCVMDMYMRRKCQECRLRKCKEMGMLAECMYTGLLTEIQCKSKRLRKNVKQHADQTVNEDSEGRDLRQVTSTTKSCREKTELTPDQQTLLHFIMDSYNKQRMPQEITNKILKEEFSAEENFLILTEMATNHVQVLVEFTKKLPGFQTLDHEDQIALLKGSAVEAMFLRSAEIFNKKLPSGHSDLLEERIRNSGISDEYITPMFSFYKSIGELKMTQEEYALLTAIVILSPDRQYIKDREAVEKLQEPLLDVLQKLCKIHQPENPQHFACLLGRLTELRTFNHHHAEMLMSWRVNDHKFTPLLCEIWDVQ
(In general: Quantitative high-throughput screening tests each substance at several concentrations.)

For test [2] the target is unchanged. Briefly: qHTS assay for small molecule agonists of farnesoid X receptor signaling (AID 588527).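 Note: series mostly up to about 77 µM; 0% = vehicle basal and 100% = reference agonist.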 The settings on record: HEK293T FXR-UAS-bla, beta-lactamase ratio, 16 h; activation: stronger effect = higher value. The essentials:
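Quantitative HTS used FXR-UAS-bla HEK293T cells with 16 h compound incubation at 37 C. EC50 values came from concentration-response curves normalized to chenodeoxycholic acid.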

The target of test [3] is Glucocorticoid receptor (Homo sapiens) (UniProt P04150). Kind of test: qHTS assay for small molecule agonists of glucocorticoid receptor signaling (AID 588532; active = well fitted curve in the direction sought with a large enough effect in the signal ratio, with a control signal flat; the % refers to the signal ratio;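 note: 100% = dexamethasone at 0.1 µM and 0% = DMSO only wells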). The settings on record: HeLa MMTV-bla, beta-lactamase ratio, agonist, 18 h; stronger effect = higher value; percent of dexamethasone control, DMSO zero. The essentials:
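MMTV-bla HeLa, beta-lactamase reporter; medium with 1% charcoal/dextran-stripped FBS; cpds up to 92 uM, 18 h, 37 C; CCF4 readout 460/530 nm; Hill fit → EC50, efficacy vs 0.1 uM dexamethasone = 100%.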

Test [4] shares this target. Kind of test: qHTS assay for small molecule antagonists of glucocorticoid receptor signaling (AID 588533; active = well fitted inhibition curve with a large enough effect in the signal ratio, with a control signal flat, not every such curve was filed as active; the % refers to the signal ratio;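 note: cells stimulated with 2 nM dexamethasone as agonist; % is set by controls: 0 for no effect and ±100 for the full control effect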). Summed up: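 Antagonist-mode qHTS: compound titrations added to GRE-bla HeLa cells, then dexamethasone 2 nM final; 18 h, 37 C. CCF4 FRET fluorescence normalized to dexamethasone and DMSO; IC50 from Hill fit.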
The target of test [5] is Peroxisome proliferator-activated receptor delta (Homo sapiens) (UniProt Q03181). Kind of test: qHTS assay for small molecule agonists of peroxisome proliferator-activated receptor delta signaling (AID 588534).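 Note: 0% = DMSO basal wells and 100% = positive control agonist at 10 µM.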 The essentials:
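Reporter cells were plated and held 5 hrs at 37 C before compounds were added. After 18 hrs at 37 C, CCF4 dye was loaded for 2 hrs at RT and fluorescence measured.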

Test [6] is described as follows: qHTS assay for small molecule antagonists of peroxisome proliferator-activated receptor delta signaling (AID 588535; active = well fitted inhibition curve with a large enough effect in the signal ratio, with a control signal flat, not every such curve was filed as active; the % refers to the signal ratio;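 for max response: cells co-treated with a PPAR-delta agonist as stimulator during compound exposure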). The settings on record: HEK293T PPARd-UAS-bla, beta-lactamase FRET ratio, 18 h; 460 nm channel. Summed up:
(§1)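 GeneBLAzer PPAR-delta-UAS-bla HEK293T cells in medium with 2% charcoal/dextran FBS were preincubated 5 hrs at 37 C, then given compounds, incubated 18 hrs at 37 C, and read by CCF4 beta-lactamase fluorescence; IC50 from Hill fits.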

Test [7] deals with Peroxisome proliferator-activated receptor delta (Homo sapiens) (UniProt Q03181). Described as above. Summed up:
as §1

Test [8] deals with Peroxisome proliferator-activated receptor gamma (Homo sapiens) (UniProt P37231). Briefly: qHTS assay for small molecule agonists of peroxisome proliferator-activated receptor gamma signaling (AID 588536; active = well fitted curve in the direction sought with a large enough effect in the signal ratio, with a control signal flat, not every such curve was filed as active; the % refers to the signal ratio;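 note: 0% = DMSO basal wells and 100% = rosiglitazone at 2 µM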). The essentials: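 HEK293 UAS-bla reporter line, 1% charcoal/dextran FBS; titration, 16 h, 37 C; CCF4 loading 2 h RT; fluorescence 460/530 nm. Normalized to rosiglitazone 2 uM = 100%, DMSO = 0%.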
Peroxisome proliferator-activated receptor gamma (Homo sapiens), sequence (P37231 whole entry, looked up): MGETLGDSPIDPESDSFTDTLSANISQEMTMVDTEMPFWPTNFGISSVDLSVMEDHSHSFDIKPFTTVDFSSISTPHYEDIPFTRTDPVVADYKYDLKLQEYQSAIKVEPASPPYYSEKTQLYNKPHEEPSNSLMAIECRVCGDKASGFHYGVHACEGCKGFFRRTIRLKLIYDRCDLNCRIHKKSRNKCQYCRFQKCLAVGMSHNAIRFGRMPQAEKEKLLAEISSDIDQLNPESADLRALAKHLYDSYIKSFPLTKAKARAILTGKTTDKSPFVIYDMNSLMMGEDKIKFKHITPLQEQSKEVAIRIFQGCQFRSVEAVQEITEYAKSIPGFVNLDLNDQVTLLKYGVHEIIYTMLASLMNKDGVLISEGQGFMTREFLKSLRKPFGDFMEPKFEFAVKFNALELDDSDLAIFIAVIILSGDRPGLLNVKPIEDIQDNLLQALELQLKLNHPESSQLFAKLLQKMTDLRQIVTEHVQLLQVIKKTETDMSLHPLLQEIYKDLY

For test [9] the target is unchanged. Kind of test: qHTS assay for small molecule antagonists of peroxisome proliferator-activated receptor gamma signaling (AID 588537; active = well fitted inhibition curve with a large enough effect in the signal ratio, with a control signal flat, not every such curve was filed as active; the % refers to the signal ratio;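 note: reporter cells co-stimulated with 50 nM rosiglitazone agonist during compound treatment; % of control where 0% means no effect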). Summed up:
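PPAR-gamma-UAS-bla HEK293 cells (3000/well, 1% charcoal/dextran-stripped FBS) were preincubated 6-6.5 h at 37 C, given titrated compounds, then stimulated with 50 nM rosiglitazone for 16 h. Beta-lactamase activity was read with CCF4 dye; IC50 came from Hill fits.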

Test [10] has as its target Vitamin D3 receptor (Homo sapiens) (UniProt P11473). Briefly: qHTS assay for small molecule antagonists of vitamin D receptor signaling (AID 588541).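 Note: receptor activated by calcitriol during compound treatment; series mostly up to about 77 µM; % is set by controls: 0 for no effect and ±100 for the full control effect.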 The essentials: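 VDR-UAS-bla HEK293T cells (2000/well, 2% charcoal-stripped FBS) were treated with titrated compounds plus 1-alpha,25-dihydroxyvitamin D3 (50 nM or 3 nM final) for 16 h at 37 C. CCF4 beta-lactamase fluorescence was read; Hill fits gave IC50.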

Test [11] has the same target. Briefly: qHTS assay for small molecule agonists of vitamin D receptor signaling (AID 588543).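 Note: 0% = DMSO basal and 100% = reference agonist control.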 Summed up: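 Reporter cells (HEK293T, VDR-UAS-bla) were seeded in medium with 2% charcoal-stripped serum and incubated 5 h, then compounds in concentration series were added for 16 h at 37 °C. Stimulation was scaled between DMSO basal and 50 nM 1α,25-dihydroxyvitamin D3.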

A short description of test [12]: qHTS assay for small molecule agonists of retinoid X receptor alpha signaling (AID 588544).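 For activation: 0% = DMSO basal wells and 100% = reference agonist.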 The settings on record: HEK293T RXRa-UAS-bla, beta-lactamase reporter, 18 h; 530 nm emission.
The target in test [13] is Retinoic acid receptor RXR-alpha (Homo sapiens) (UniProt P19793). Described as above.
Retinoic acid receptor RXR-alpha (Homo sapiens), sequence (P19793 whole entry, looked up): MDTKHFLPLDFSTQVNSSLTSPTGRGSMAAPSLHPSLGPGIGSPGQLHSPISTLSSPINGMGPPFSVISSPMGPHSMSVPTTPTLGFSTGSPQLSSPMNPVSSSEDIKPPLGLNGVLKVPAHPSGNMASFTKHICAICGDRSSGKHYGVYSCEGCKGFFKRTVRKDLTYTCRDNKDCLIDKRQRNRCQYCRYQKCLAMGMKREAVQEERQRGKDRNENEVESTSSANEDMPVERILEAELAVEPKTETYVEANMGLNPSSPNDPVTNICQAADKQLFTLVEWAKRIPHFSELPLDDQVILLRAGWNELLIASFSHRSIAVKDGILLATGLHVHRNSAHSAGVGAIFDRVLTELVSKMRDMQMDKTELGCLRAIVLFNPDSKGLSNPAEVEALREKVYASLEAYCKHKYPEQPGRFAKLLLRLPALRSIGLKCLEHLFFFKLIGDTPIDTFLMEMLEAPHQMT
For test [14], the target named is Thyroid hormone receptor beta (Homo sapiens) (UniProt P10828). Briefly: qHTS assay for small molecule agonists of thyroid hormone receptor beta signaling (AID 588545).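 Note: 0% = DMSO only and 100% = 10 nM T3.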 The essentials:
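Beta-lactamase reporter activity under TR response element control is measured in HEK 293 cells after 18 hrs compound exposure. Signal is ratiometric CCF4 fluorescence, 460/530 nm.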

A short description of test [15]: qHTS assay for small molecule antagonists of retinoid X receptor alpha signaling (AID 588546; active = well fitted inhibition curve with a large enough effect in the signal ratio, with a control signal flat, not every such curve was filed as active; the % refers to the signal ratio;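 note: cells stimulated with 9-cis-retinoic acid as agonist; % is set by controls: 0 for no effect and ±100 for the full control effect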). The settings on record: HEK293T RXRa-UAS-bla, beta-lactamase ratio, antagonist mode; measured here: W530 green channel, cytotoxicity proxy. The essentials: (§2)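 Beta-lactamase reporter inhibition, read as CCF4 fluorescence ratio (ex 405, em 460/530 nm) after 2 h at RT. HEK293T UAS-bla cells, 2500/well, were stimulated with 9-cis-RA at 500 or 100 nM final alongside test compound for 18 h at 37 C.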

The target in test [16] is Retinoic acid receptor RXR-alpha (Homo sapiens) (UniProt P19793). The test is described as above. The settings on record: HEK293T RXRa-UAS-bla, beta-lactamase ratio, antagonist mode. Summed up: as §2
Test [17] is described as follows: qHTS assay for small molecule agonists of the antioxidant response element (ARE) signaling pathway (AID 651741; active = well fitted activation curve with a large enough effect in the signal ratio; the % refers to the signal ratio; note: % of control where 0% means no effect). The essentials: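 ARE-bla HepG2 cells (beta-lactamase reporter under ARE control) were plated at 2,000 cells/well, preincubated 5 h at 37 C/5% CO2, then treated with DMSO-dissolved compounds for 16 h at 37 C; LiveBLAzer B/G FRET substrate added, fluorescence read after 2 h at room temperature.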

The nature of test [18]: qHTS assay for small molecule activators of the nuclear factor-kappa B (NF-kB) signaling pathway (AID 651749; active = well fitted activation curve with a large enough effect in the signal ratio; the % refers to the signal ratio; note: series mostly up to about 77 µM; % of control where 0% means no effect). The settings on record: NF-kB-bla ME-180 cells, beta-lactamase FRET ratio, 16 h; activation: stronger effect = higher value. The essentials:
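ME-180 cells stably carrying a beta-lactamase reporter under an NF-kB response element were exposed to compound or DMSO vehicle for 16 hr at 37C, 5% CO2. Pathway activation was read by FRET, since reporter expression disrupts FRET.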

Test [19] is described as follows: qHTS assay for environmental chemicals that activate the Aryl hydrocarbon Receptor (AhR) signaling pathway (AID 651777; active = well fitted curve in the direction sought with a large enough effect; an effect the other way counts as inactive or inconclusive; note: % of control where 0% means no effect; nearly all actives have a fitted effect of over 15% in size). The settings on record: 1A2-DRE human hepatoma cells, luciferase, 24 h; activation: stronger effect = higher value. Summed up:
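Human hepatoma 1A2-DRE cells stably carrying a DRE/CYP1A2 promoter–luciferase reporter, 1,200 cells/well, exposed to compound 24 hr at 37 C. Luciferase read by One-Glo luminescence after 30 min at room temperature; increased signal marks AhR activation.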

Test [20] has as its target Peroxisome proliferator-activated receptor alpha (Homo sapiens) (UniProt Q07869). Kind of test: qHTS assay for small molecule agonists of the peroxisome proliferator-activated receptor alpha (PPARalpha) signaling pathway (AID 651778; active = well fitted curve in the direction sought with a large enough effect; an effect the other way counts as inactive or inconclusive; note: % of control where 0% means no effect). The settings on record: PathHunter PPARalpha complementation, chemiluminescence, 6 h; stronger effect = higher value. Summed up:
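Cells plated at 2,000/well and held overnight at 37 C, 5% CO2, then compound added by pin tool for 6 hr; after PathHunter detection reagent and 60 min at room temperature, chemiluminescence from enzyme complementation was read.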

Test [21] is described as follows: qHTS assay for small molecule agonists of the antioxidant response element (ARE) signaling pathway measured by Nrf2-dependant transcriptional activity - cell viability counter screen (AID 720653; active = well fitted curve in the direction sought with a large enough effect in the repeat runs; an effect the other way counts as inactive or inconclusive; note: % is set by controls: 0 for no effect and ±100 for the full control effect). The settings on record: ARE-bla HepG2 viability, CellTiter-Glo ATP luminescence, 16 h; max response: stronger effect = lower value. The essentials:
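ARE-bla HepG2 cells (2,000/well) rested 5 hrs at 37C/5% CO2, then exposed to compounds in DMSO for 16 hrs. Viability was read in the same wells as intracellular ATP by luminescence, 30 min at room temperature after reagent addition.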

Test [22] in a line: qHTS assay for cell viability of HEK293 cells (AID 743288; active = well fitted curve in the direction sought with a large enough effect; an effect the other way counts as inactive or inconclusive; note: % is set by controls: 0 for no effect and ±100 for the full control effect; nearly all actives have a fitted effect of over 50% in size). The settings on record: ATP luminescence (CellTiter-Glo), 18 h; max response: stronger effect = lower value. Summed up: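 HEK293 parental, 2,000 cells/well; ≥5 h pre-incubation 37 C; pintool compound addition; 18 h, 37 C; CellTiter-Glo 30 min RT; luminescence read.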
Test [23] can be described thus: qHTS assay for cell viability of the p53RE-bla HCT-116 cell line (AID 743292; active = well fitted curve in the direction sought with a large enough effect; an effect the other way counts as inactive or inconclusive; note: % is set by controls: 0 for no effect and ±100 for the full control effect; nearly all actives have a fitted effect of over 55% in size). The essentials: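 CellSensor p53RE-bla HCT-116 cells (4,000/well) pre-incubated 5 h at 37 C, then exposed to compounds in DMSO for 16 h at 37 C. Viability read as ATP content by CellTiter-Glo luminescence after 30 min at room temperature.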
Test [24] can be described thus: qHTS for Inhibitors of the Functional Ribonucleoprotein Complex (vRNP) of Lassa (LASV) Arenavirus: LASV Primary Screen - GLuc reporter signal (AID 1347082; calls by dose curve; tested in HEK293 reporter line; note: series mostly up to about 57 µM; % is set by controls: 0 for no effect and ±100 for the full control effect; nearly all actives have a fitted effect of over 60% in size).
Test [25] is described as follows: qHTS for Inhibitors of the Functional Ribonucleoprotein Complex (vRNP) of Lassa (LASV) Arenavirus: Viability assay - alamar blue signal for LASV Primary Screen (AID 1347083; calls by dose curve; tested in HEK293 reporter line; note: series mostly up to about 57 µM; % is set by controls: 0 for no effect and ±100 for the full control effect; nearly all actives have a fitted effect of over 80% in size).
Test [26] in a line: qHTS for Inhibitors of the Functional Ribonucleoprotein Complex (vRNP) of Lymphocytic Choriomeningitis Arenaviruses (LCMV): Viability assay - alamar blue signal for LCMV Primary Screen (AID 1347085; calls by dose curve; tested in HEK293 reporter line; note: series mostly up to about 57 µM; % is set by controls: 0 for no effect and ±100 for the full control effect; nearly all actives have a fitted effect of over 80% in size).
The target in test [27] is Nucleoprotein (Lymphocytic choriomeningitis virus (strain Armstrong)) (UniProt P09992). Briefly: qHTS for Inhibitors of the Functional Ribonucleoprotein Complex (vRNP) of Lymphocytic Choriomeningitis Arenaviruses (LCMV): LCMV Primary Screen - GLuc reporter signal (AID 1347086). Note: series mostly up to about 57 µM; % is set by controls: 0 for no effect and ±100 for the full control effect; nearly all actives have a fitted effect of over 70% in size.
Nucleoprotein (Lymphocytic choriomeningitis virus (strain Armstrong)), sequence (P09992 whole entry, looked up): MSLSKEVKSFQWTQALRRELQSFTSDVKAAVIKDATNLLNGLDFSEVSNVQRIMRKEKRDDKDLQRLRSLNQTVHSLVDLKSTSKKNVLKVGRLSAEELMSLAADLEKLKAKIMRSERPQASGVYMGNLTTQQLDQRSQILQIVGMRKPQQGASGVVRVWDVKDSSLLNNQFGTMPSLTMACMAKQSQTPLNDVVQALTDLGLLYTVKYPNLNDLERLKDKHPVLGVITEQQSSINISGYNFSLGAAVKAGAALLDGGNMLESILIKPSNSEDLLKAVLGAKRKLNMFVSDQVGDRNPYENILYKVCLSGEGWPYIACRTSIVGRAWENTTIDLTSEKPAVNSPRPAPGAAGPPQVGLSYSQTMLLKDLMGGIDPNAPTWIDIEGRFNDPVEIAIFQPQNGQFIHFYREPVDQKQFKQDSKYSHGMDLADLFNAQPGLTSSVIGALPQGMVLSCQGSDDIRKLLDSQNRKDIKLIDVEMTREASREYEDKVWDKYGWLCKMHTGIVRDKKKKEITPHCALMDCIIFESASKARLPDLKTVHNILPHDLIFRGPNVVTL
Test [28] has as its target Nuclear receptor subfamily 1 group I member 2 (Rattus norvegicus) (UniProt Q9R1A7). Kind of test: qHTS assay for small molecule activators of the rat pregnane X receptor (rPXR) signaling pathway (AID 651751; call rule not given here; note: 0% is about no effect). The settings on record: rPXR reporter cells, luciferase (One-Glo), 24 h.
A short description of test [29]: qHTS assay for small molecule activators of the human pregnane X receptor (PXR) signaling pathway (AID 720659; call rule not given here; note: 0% is about no effect).
Test [30] in a line: Inducers of the Endoplasmic Reticulum Stress Response (ERSR) in human glioma: Validation (AID 504836; active = well fitted curve in the direction sought with a large enough effect; an effect the other way counts as inactive or inconclusive; note: 0% is about no effect). Summed up:
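Stably transfected U87-MG human glioma cells carrying a GRP78-based luminescent sensor were seeded at 1000 cells/well, pin-dosed with compounds and incubated 16 h. Luciferase reagent was then added, and end-point luminescence was read after 10 min at room temperature.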

In test [31] the target is Alpha-galactosidase (Coffea arabica) (UniProt Q42656). Briefly: Counterscreen for Glucocerebrosidase Inhibitors: qHTS Assay for Coffee Bean alpha-Galactosidase at pH 4.5 (AID 957; active = well fitted curve in the direction sought with a large enough effect; an effect the other way counts as inactive or inconclusive;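 note: series mostly up to about 77 µM; plate controls were enzyme alone for no effect and no enzyme for full effect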). Summed up:
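AC50 values derive from Hill-equation modeling of concentration-response data, normalized to no-enzyme and full-activity controls. The pH 4.5 citrate assay used 2 nM coffee bean enzyme and 80 uM fluorogenic substrate for 20 min.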
(In general: The purpose of a counterscreen is to sort out artefacts and off-target activity.)

Test [32] shares this target. Briefly: Counterscreen for Glucocerebrosidase Inhibitors: qHTS Assay for Coffee Bean alpha-Galactosidase at pH 5.9 (AID 998; active = well fitted curve in the direction sought with a large enough effect; an effect the other way counts as inactive or inconclusive;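 note: plate controls were uninhibited enzyme for no effect and no-enzyme basal signal for full effect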). The essentials: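 Green coffee bean enzyme (2 nM final) was incubated with compounds (0.7 nM–77 uM) and 4-methylumbelliferyl alpha-D-galactopyranoside (80 uM) in citrate buffer pH 5.9, 20 min at room temperature. High-pH stop; fluorescence 365/440 nm; AC50 from Hill fits.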

Structures are written as SMILES. Inconclusive results are not listed. Active and inactive are the calls of the source. Unless noted, calls come from the whole dose curve.

Alpha-galactosidase (Coffea arabica), sequence (Q42656 whole entry, looked up): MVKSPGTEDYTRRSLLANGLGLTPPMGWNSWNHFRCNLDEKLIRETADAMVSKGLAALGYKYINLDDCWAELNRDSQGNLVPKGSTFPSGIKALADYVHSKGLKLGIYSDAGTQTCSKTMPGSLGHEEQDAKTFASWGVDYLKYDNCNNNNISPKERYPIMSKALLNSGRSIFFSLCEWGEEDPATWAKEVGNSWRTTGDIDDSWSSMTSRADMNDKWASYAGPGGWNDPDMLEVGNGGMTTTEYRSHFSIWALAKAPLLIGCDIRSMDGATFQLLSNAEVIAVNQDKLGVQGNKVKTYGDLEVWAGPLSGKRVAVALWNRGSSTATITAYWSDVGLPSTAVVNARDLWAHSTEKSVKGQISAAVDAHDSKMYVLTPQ
Peroxisome proliferator-activated receptor delta (Homo sapiens), sequence (Q03181 whole entry, looked up): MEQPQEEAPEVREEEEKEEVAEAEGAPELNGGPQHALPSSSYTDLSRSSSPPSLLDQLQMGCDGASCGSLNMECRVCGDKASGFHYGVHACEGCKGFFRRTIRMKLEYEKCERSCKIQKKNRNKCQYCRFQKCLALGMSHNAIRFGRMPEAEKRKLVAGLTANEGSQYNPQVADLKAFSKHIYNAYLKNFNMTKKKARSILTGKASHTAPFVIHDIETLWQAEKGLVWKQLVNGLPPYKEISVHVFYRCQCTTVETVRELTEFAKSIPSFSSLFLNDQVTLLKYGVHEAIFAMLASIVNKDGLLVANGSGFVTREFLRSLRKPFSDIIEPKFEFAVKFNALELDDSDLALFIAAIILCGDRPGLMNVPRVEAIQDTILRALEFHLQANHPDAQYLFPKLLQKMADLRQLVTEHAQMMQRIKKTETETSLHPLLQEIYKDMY
Vitamin D3 receptor (Homo sapiens), sequence (P11473 whole entry, looked up): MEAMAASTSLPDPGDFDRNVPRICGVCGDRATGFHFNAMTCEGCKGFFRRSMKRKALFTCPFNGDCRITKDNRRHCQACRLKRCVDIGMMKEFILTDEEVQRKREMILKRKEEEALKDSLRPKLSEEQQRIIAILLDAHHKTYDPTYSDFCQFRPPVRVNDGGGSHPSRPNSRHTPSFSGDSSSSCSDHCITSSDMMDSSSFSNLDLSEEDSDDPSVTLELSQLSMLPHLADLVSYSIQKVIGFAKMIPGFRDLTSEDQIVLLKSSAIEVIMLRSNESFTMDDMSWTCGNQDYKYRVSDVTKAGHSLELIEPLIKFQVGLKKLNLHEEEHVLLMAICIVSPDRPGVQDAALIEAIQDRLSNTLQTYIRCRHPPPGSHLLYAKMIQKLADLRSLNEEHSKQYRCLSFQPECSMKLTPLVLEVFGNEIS
Glucocorticoid receptor (Homo sapiens), sequence (P04150 whole entry, looked up): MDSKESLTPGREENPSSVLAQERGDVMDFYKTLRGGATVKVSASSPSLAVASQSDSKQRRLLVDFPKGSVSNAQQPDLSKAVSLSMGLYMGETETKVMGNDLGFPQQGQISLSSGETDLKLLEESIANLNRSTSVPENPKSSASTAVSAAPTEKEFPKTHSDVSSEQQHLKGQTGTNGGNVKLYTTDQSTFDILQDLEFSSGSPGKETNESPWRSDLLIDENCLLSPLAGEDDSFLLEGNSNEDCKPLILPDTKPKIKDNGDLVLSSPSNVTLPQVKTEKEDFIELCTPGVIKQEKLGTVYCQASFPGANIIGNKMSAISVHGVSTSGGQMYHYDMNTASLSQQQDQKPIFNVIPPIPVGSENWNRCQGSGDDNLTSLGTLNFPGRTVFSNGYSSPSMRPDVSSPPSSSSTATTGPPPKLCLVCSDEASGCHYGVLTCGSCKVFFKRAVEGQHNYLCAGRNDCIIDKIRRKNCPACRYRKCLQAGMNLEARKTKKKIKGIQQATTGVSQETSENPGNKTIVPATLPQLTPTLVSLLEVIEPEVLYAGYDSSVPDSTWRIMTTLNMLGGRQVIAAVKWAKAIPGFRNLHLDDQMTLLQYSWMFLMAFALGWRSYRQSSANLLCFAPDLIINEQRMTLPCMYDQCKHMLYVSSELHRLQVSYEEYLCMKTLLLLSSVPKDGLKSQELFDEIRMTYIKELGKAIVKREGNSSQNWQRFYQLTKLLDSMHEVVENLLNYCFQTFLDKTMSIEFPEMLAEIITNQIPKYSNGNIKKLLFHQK
Peroxisome proliferator-activated receptor alpha (Homo sapiens), sequence (Q07869 whole entry, looked up): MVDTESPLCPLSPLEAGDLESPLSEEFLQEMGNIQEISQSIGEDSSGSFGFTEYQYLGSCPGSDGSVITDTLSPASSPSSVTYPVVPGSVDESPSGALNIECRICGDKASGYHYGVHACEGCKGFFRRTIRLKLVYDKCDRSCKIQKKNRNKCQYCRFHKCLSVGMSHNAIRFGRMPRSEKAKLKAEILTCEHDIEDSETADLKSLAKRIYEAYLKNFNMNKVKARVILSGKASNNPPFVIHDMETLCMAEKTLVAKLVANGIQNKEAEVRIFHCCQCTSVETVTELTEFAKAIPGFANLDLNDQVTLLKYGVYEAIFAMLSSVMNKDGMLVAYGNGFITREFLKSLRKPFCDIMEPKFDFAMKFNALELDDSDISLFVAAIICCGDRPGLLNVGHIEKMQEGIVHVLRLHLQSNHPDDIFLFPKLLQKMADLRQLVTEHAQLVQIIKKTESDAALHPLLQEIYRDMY
Thyroid hormone receptor beta (Homo sapiens), sequence (P10828 whole entry, looked up): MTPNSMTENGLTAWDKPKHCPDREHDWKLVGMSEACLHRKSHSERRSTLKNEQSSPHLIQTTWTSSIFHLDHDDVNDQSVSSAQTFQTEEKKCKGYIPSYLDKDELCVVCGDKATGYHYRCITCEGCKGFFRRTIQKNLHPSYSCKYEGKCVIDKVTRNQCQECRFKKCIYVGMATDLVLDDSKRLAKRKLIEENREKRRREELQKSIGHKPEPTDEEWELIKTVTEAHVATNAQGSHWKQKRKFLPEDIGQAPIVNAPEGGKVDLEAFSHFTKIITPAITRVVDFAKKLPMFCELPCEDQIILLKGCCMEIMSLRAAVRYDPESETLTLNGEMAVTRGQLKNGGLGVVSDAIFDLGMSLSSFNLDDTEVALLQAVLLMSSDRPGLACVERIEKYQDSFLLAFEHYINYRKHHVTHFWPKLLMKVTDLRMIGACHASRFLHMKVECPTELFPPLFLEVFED

In the case of `CCOP(=S)(OCC)SCSCC`, the Potency result in test [1], in test [4], in [5], in test [9], in [11] and in [14] was “inactive” each time. The Potency entry in [17], in [24], in [25], in test [26] and in test [27] was “inactive” throughout. In addition, the activation in [2] is 1.79% (inactive); in test [3] it was -1.34% (inactive); in [18], -1.47% (inactive); in test [19], 2.07% (inactive). Further, the max response in test [6] is 1.66%; in test [12], -8.57%; in test [15] it was -4.53%; in test [16] it was -2.19% (inactive); in [20] it was -0.311% (inactive); in test [21], 6.11% (inactive). Moreover, the max response was -10.1% (inactive) in test [22] and 5.3% (inactive) in test [28]. The molecule was called inactive in [7], in test [8], in [10], in test [13], in test [23] and in test [29].
In the case of `OC[C@H]1O[C@@H](n2cnc3c(Nc4ccccc4)ncnc32)[C@H](O)[C@@H]1O`, in test [30], the molecule was called inactive. The Potency result in test [24], in test [25], in test [26] and in test [27] was “inactive” in each case.
For the molecule `O=c1c2ccccc2nc2n1CCc1c-2[nH]c2ccccc12`, the result in test [31] and in [30] was inactive. Further, the Potency result in [24], in test [25], in test [26] and in test [27] was “inactive” each time.
With `OCC1O[C@H]([S-])[C@H](O)[C@@H](O)[C@@H]1O.[Au+]` (some centres not stated), the call in [30] was inactive. For the same molecule, the Potency result in test [24], in [25], in [26] and in test [27] was “inactive” each time.
As to `CN(C)S(=O)(=O)c1ccc2c(c1)/C(=C/c1cc3c([nH]1)CCCC3)C(=O)N2`, the outcome in [31], in [32] and in test [30] was inactive. For the same molecule, the Potency result in [24], in test [25], in [26] and in test [27] was “inactive” each time.

For the origin of these results see PubChem BioAssay (NCATS).
